Rows were chosen to be rich in hits. Some 13% of all compounds tested hit in one or more screens of this group.
USP28 block: inhibitors of human USP28 deubiquitinase | Ubiquitin carboxyl-terminal hydrolase 28 (Homo sapiens), Q96RU2 | purified USP28, Ub-rhodamine cleavage fluorescence, 30 min | inhibition, % at 25 µM | actives 3% (n = 47,000) | AID 1645857, 2021
USP30 block: inhibitors of human USP30 deubiquitinase | Ubiquitin carboxyl-terminal hydrolase 30 (Homo sapiens), Q70CQ3 | purified USP30, Ub-rhodamine cleavage fluorescence | inhibition, % at 25 µM | actives 5.3% (n = 47,000) | AID 1645860, 2021
USP8 block: inhibitors of human USP8 deubiquitinase. inhibition, % at 20 µM. AID 1645853, 2021. purified USP8, Ub-rhodamine cleavage fluorescence, 30 min. Ubiquitin carboxyl-terminal hydrolase 8 (Homo sapiens), P40818. actives 4.2% (n = 47,000)
USP17 block: inhibitors of human USP17 deubiquitinase; Ubiquitin carboxyl-terminal hydrolase 17-like protein 5 (Homo sapiens), A8MUK1; purified USP17, Ub-rhodamine cleavage fluorescence, 3 h; inhibition, % at 50 µM; actives 6.5% (n = 47,000); AID 1645855, 2021
Target sequence (A8MUK1 whole entry, looked up): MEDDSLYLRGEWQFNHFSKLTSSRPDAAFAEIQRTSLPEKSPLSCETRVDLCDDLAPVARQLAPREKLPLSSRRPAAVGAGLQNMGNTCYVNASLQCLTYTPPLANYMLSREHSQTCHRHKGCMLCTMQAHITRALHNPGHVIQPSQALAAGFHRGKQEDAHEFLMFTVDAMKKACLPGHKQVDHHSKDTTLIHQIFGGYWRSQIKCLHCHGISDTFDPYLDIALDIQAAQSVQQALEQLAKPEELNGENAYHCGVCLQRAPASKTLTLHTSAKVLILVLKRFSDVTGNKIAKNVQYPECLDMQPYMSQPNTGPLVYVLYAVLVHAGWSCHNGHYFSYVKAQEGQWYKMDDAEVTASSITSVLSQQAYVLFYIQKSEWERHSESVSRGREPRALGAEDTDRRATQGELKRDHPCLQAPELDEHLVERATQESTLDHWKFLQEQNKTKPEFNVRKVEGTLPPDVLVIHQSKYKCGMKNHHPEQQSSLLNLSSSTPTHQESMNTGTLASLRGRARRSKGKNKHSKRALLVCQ
Active calls of the source: *; nt = no result shown. No stated cut-off is given here; in the data, active means inhibition above about 30%; inactive means the rest.

SMILES | USP28 block | USP30 block | USP8 block | USP17 block
O=C(NC1CCCCC1)C(c1ccccc1)N(Cc1ccc2c(c1)OCO2)C(=O)C1COc2ccccc2O1 (stereo unspecified) | -10 | -39 | -15 | -16
Cc1ccc(Cn2cnc3c(nnn3-c3cccc(F)c3)c2=O)cc1 | 9 | 18 | 42* | 47*
N#Cc1ccccc1Sc1ccccc1C(=O)Nc1ccc(Cl)cc1 | -8 | 4 | 3 | 0
Cc1noc(-c2ccc(N3CCCC(C(=O)NCc4ccc(F)cc4)C3)nc2)n1 (stereo unspecified) | 16 | 28 | 3 | 58*
COc1ccc(OC)c(NC(=O)c2sc(-c3c(F)cccc3OC)nc2C)c1 | -30 | -165 | -14 | -14
COc1ccccc1Cc1nc(-c2cn(Cc3ccccc3)nn2)no1 | 12 | 23 | -2 | 14
O=C(c1ccccn1)N1CCC2(CC1)CC1(CO2)Nc2ccccc2-n2cccc21 (stereo unspecified) | -19 | -144 | 77* | 46*
COc1ccc(C(=O)N2CCN(C3CCN(Cc4c(C)noc4C)CC3)C(=O)C2)cc1 | -8 | -18 | -3 | -12
COc1ccc(CN2CCCC23CCCN(C(=O)CCc2cccnc2)C3)cc1F (stereo unspecified) | 93* | 96* | -73 | 41*
Cc1ccccc1NC(=O)CC1C(=O)N(Cc2ccccn2)c2nc3ccccc3n21 (stereo unspecified) | 14 | 12 | 14 | 11
COCCN(C)C(=O)c1c2c(NCC3CC3)ncnc2n2ccccc12 | -98 | -432 | 31* | -60
Cc1ccc(-c2nnc(SCc3noc(CCC(=O)Nc4ccccc4)n3)o2)cc1 | 16 | 40* | -23 | 21
O=C(NC1CC1)c1ccc2c(=O)n(-c3ccc(F)cc3)cnc2c1 | -20 | -10 | 62* | 20
CCc1ccc2nc(N(CCCn3ccnc3)C(=O)c3cccs3)sc2c1 | -1 | 46* | -32 | nt
N#Cc1ccccc1Cn1c(=O)n(CCCCC(=O)NCc2ccco2)c(=O)c2ccccc21 | 2 | -16 | 6 | 51*
COc1c2c(cc3c1C(CC(=O)c1c(O)c(OC)c4occc4c1OC)[N+](C)(C)CC3)OCO2 (stereo unspecified) | 13 | 39* | 28 | 30
Cc1ccc(-c2c[n+](CC(=O)Nc3cccc4ccccc34)c3n2CCC3)cc1 | 18 | 34* | 26 | 7
CC(C)CC(=O)Oc1cn(CCCN2CCCC2=O)c2nc(CC(C)C)n3c4ccccc4nc3c12 | -106 | -398 | -36 | nt
COCCCn1c(SCCc2ccccc2)nc2cc(OC)c(OC)cc2c1=N | -7 | 3 | 3 | 43*
COC(=O)c1ccccc1NC(=O)Cn1c(=O)n(CCCC(=O)NCc2ccco2)c(=O)c2ccccc21 | 58* | 80* | 58* | 76*
O=C(Nc1ccccc1C(F)(F)F)N1CCC(c2nc3c(nnn3Cc3ccccc3)c(=O)[nH]2)CC1 | 13 | 22 | 14 | 12
Cc1ccc(CNC(=O)CCCn2c(=O)c3sccc3n(CC(=O)Nc3cc(Cl)ccc3C)c2=O)cc1 | 55* | 21 | 29 | 74*
COc1ccccc1NS(=O)(=O)c1cccc(C(=O)N2CCCCCC2)c1 | 13 | 36* | -37 | 5
Cc1cc(NC(=O)Cn2c(=O)n(CCCCCC(=O)NCc3ccc4c(c3)OCO4)c(=O)c3sccc32)n[nH]1 | -4 | 21 | 5 | 26
CC(=O)Nc1ccc(NC(=O)CSc2ncc(CO)n2Cc2ccc(F)cc2)cc1 | 0 | 0 | 1 | -5
SMILES | USP28 block | USP30 block | USP8 block | USP17 block
Cc1cccc(NC(=O)Nc2cccc(-c3nnc(-c4ccccc4)o3)c2)c1 | 15 | 25 | 17 | 16
CCOc1ccc(N2CC(CNS(=O)(=O)c3cccc(F)c3)CC2=O)cc1 (stereo unspecified) | -2 | 0 | 0 | -8
COc1ccc(NC(=O)CSc2nc(-c3ccc4c(c3)OCO4)ccc2C#N)cc1OC | 14 | -65 | -21 | 33*
CCOc1ccccc1NC(=O)Cn1c(=O)n(CCc2ccccc2)c(=O)c2c3c(sc21)CN(C(C)=O)CC3 | -14 | -103 | -45 | -55
Cc1cccc(Nc2nc(C)cc(=O)n2CC(=O)Nc2ccccc2)c1 | 7 | 30* | 12 | 20
CCCN1C=NS(=O)(=O)c2cc(C(=O)Nc3ccc(OC)c(Cl)c3)ccc21 | 8 | 19 | 0 | 51*
COc1ccc(C(=O)Nc2cc(C)c(O)c(-c3nc4ncccc4o3)c2)cc1Cl | 0 | -48 | -11 | 19
Cc1cc(C(=O)Nc2cc(C)n(Cc3ccc(Cl)cc3)n2)no1 | 72* | 1 | 0 | 11
CCOc1ccc(NC(=O)COc2cccc(-n3cnnn3)c2)cc1 | 55* | 34* | 10 | 8
